{
  "source": "the supplement of paper PMC12024529",
  "data": [
    {"test_system": "HEK293 WT BDD-FVIII-Gluc", "test": "secreted FVIII-Gluc luciferase Z-score vs DMSO control; higher = more FVIII-Gluc secretion", "conditions": "5 µM", "procedure": "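Natural plant-compound library (480 compounds, ST catalogue IDs) screened on HEK293 cells stably expressing WT BDD-FVIII-Gaussia luciferase fusion at 5 µM. Secreted Gluc activity in the medium is given as a Z-score relative to DMSO controls.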", "values": [
      {"smiles": "COc1cc2c(cc1O)-c1c(O)c(OC)cc3c1[C@H](C2)N(C)CC3", "secreted FVIII-Gluc luciferase Z-score": 0.6},
      {"smiles": "CN1CCc2cc3c(cc2[C@H]1[C@H]1OC(=O)c2c1ccc1c2OCO1)OCO3", "secreted FVIII-Gluc luciferase Z-score": 0.159},
      {"smiles": "C[C@@H]1O[C@@H](O[C@H]2C[C@@H](O)[C@]3(CO)[C@H]4[C@H](O)C[C@]5(C)[C@@H](C6=CC(=O)OC6)CC[C@]5(O)[C@@H]4CC[C@]3(O)C2)[C@H](O)[C@H](O)[C@H]1O", "secreted FVIII-Gluc luciferase Z-score": -3.87},
      {"smiles": "C/C=C1/CN2CC[C@]34C(=C(C=O)[C@H]1C[C@H]23)Nc1ccccc14", "secreted FVIII-Gluc luciferase Z-score": 0.372},
      {"smiles": "O=c1cccc2n1C[C@@H]1CNC[C@H]2C1", "secreted FVIII-Gluc luciferase Z-score": 0.0778},
      {"smiles": "COc1ccc2c(c1O)-c1c(OC)c(OC)cc3c1C(C2)N(C)CC3", "note": "(stereo not given)", "secreted FVIII-Gluc luciferase Z-score": 0.615},
      {"smiles": "O=C1CCCC2[C@@H]3CCCN4CCC[C@H](CN12)[C@H]34", "note": "(stereo not given in full)", "secreted FVIII-Gluc luciferase Z-score": 0.572},
      {"smiles": "CC1CC[C@@]2(OC1)O[C@H]1[C@@H](O)[C@H]3[C@@H]4CC[C@H]5C[C@@H](O[C@@H]6O[C@H](CO)[C@H](O[C@@H]7O[C@H](CO)[C@@H](O)[C@H](O[C@@H]8OC[C@@H](O)[C@H](O)[C@H]8O)[C@H]7O[C@@H]7O[C@H](CO)[C@@H](O)[C@H](O[C@@H]8O[C@H](CO)[C@@H](O)[C@H](O)[C@H]8O)[C@H]7O)[C@H](O)[C@H]6O)[C@H](O)C[C@]5(C)[C@H]4CC[C@]3(C)[C@H]1[C@@H]2C", "note": "(stereo not given in full)", "secreted FVIII-Gluc luciferase Z-score": 0.427},
      {"smiles": "CN(C)[C@@H]1C(=O)C(C(N)=O)=C(O)[C@@]2(O)C(=O)C3=C(O)c4c(O)cccc4[C@@](C)(O)[C@H]3C[C@@H]12", "secreted FVIII-Gluc luciferase Z-score": 0.496},
      {"smiles": "CC12C(=O)OC(=O)C1(C)C1CCC2O1", "note": "(stereo not given)", "secreted FVIII-Gluc luciferase Z-score": -4.31},
      {"smiles": "COc1ccc(CC2NCC(O)C2OC(C)=O)cc1", "note": "(stereo not given)", "secreted FVIII-Gluc luciferase Z-score": -4.62},
      {"smiles": "O=c1cccc2n1CC1CC2CN(CCO)C1", "note": "(stereo not given)", "secreted FVIII-Gluc luciferase Z-score": 0.624},
      {"smiles": "CN1C[C@@H](CO)C=C2c3cccc4[nH]cc(c34)CC21", "note": "(stereo not given in full)", "secreted FVIII-Gluc luciferase Z-score": 0.731},
      {"smiles": "CCC1(O)C(=O)OCc2c1cc1n(c2=O)Cc2cc3ccccc3nc2-1", "note": "(stereo not given)", "secreted FVIII-Gluc luciferase Z-score": -3.23},
      {"smiles": "C[C@@H]1OC(=O)[C@H]2C[C@H]3CCCC[C@@H]3[C@@H](/C=C/[C@@H]3CCC[C@@H](C)N3C)[C@@H]12", "secreted FVIII-Gluc luciferase Z-score": -0.126},
      {"smiles": "COc1cc2c(cc1OC)-c1c(O)c(OC)cc3c1[C@H](C2)N(C)CC3", "secreted FVIII-Gluc luciferase Z-score": 0.65},
      {"smiles": "COc1cc2c(cc1OC)-c1c(OC)c(OC)c(C=O)c3c1[C@H](C2)N(C)CC3", "secreted FVIII-Gluc luciferase Z-score": 0.0709},
      {"smiles": "COc1ccn(C)c(=O)c1C#N", "secreted FVIII-Gluc luciferase Z-score": -0.599},
      {"smiles": "C=C(C)[C@@H]1[C@H]2OC(=O)[C@@H]1[C@]1(O)C[C@H]3O[C@]34C(=O)O[C@H]2[C@]14C", "secreted FVIII-Gluc luciferase Z-score": 0.972},
      {"smiles": "CN1Cc2c(ccc3c2OCO3)C2C(O)Cc3cc4c(cc3C21)OCO4", "note": "(stereo not given)", "secreted FVIII-Gluc luciferase Z-score": -5.22},
      {"smiles": "C/C=C1/C[C@@H](C)[C@](O)(CO)C(=O)OCC2=CCN3CC[C@@H](OC1=O)[C@@H]23", "secreted FVIII-Gluc luciferase Z-score": -1.37},
      {"smiles": "CNC1C2CN3CCC(O2)C13", "note": "(stereo not given)", "secreted FVIII-Gluc luciferase Z-score": -1.02},
      {"smiles": "CC1(C)S[C@@H]2[C@H](N)C(=O)N2[C@H]1C(=O)O", "secreted FVIII-Gluc luciferase Z-score": -1.19},
      {"smiles": "CN1C[C@H](C(=O)N[C@]2(C)O[C@@]3(O)[C@@H]4CCCN4C(=O)[C@H](Cc4ccccc4)N3C2=O)C[C@@H]2c3cccc4[nH]cc(c34)C[C@H]21", "secreted FVIII-Gluc luciferase Z-score": 0.0715},
      {"smiles": "COc1cc2c(cc1OC)C13CCN4CC5=CCOC6CC(=O)N2C1C6C5CC43", "note": "(stereo not given)", "secreted FVIII-Gluc luciferase Z-score": 0.159},
      {"smiles": "O=C1C=C2C=C[C@@H]3C[C@@]2(O1)[C@H]1CCCCN31", "secreted FVIII-Gluc luciferase Z-score": 0.666},
      {"smiles": "CC[C@H]1C2C[C@H]3[C@@H]4N(C)c5ccccc5[C@]45C[C@@H](C2[C@H]5O)N3[C@@H]1O", "note": "(stereo not given in full)", "secreted FVIII-Gluc luciferase Z-score": 0.504},
      {"smiles": "CC(=O)OC1CC(OC2C(O)CC(OC3C(O)CC(OC4CCC5(C)C(CCC6C5CC(O)C5(C)C(C7=CC(=O)OC7)CCC65O)C4)OC3C)OC2C)OC(C)C1OC1OC(CO)C(O)C(O)C1O", "note": "(stereo not given)", "secreted FVIII-Gluc luciferase Z-score": -4},
      {"smiles": "CN(C)[C@@H]1C(=O)C(C(N)=O)=C(O)[C@@]2(O)C(=O)C3=C(O)c4c(O)cccc4[C@@](C)(O)[C@H]3[C@H](O)[C@@H]12", "secreted FVIII-Gluc luciferase Z-score": 0.919},
      {"smiles": "CCN1C[C@@]2(COC)C3[C@@H](OC)[C@H]4C1[C@@]3(C1C[C@@]3(O)[C@H](OC(=O)c5ccccc5)C1[C@]4(OC(C)=O)[C@@H](O)[C@@H]3OC)[C@@H](OC)C[C@H]2O", "note": "(stereo not given in full)", "secreted FVIII-Gluc luciferase Z-score": -0.523},
      {"smiles": "CCCCc1ccc(C(=O)O)nc1", "secreted FVIII-Gluc luciferase Z-score": 0.032},
      {"smiles": "COc1ccc(CC2c3cc(OC)c(OC)cc3CCN2C)cc1OC", "note": "(stereo not given)", "secreted FVIII-Gluc luciferase Z-score": -1.36},
      {"smiles": "CC(C)(O)[C@@H]1[C@H]2OC(=O)[C@@H]1[C@]1(O)C[C@H]3O[C@]34C(=O)O[C@H]2[C@]14C", "secreted FVIII-Gluc luciferase Z-score": -0.634},
      {"smiles": "C=C(C)[C@H]1Cc2c(ccc3c2O[C@@H]2COc4cc(OC)c(OC)cc4[C@@H]2C3=O)O1", "secreted FVIII-Gluc luciferase Z-score": -5.82},
      {"smiles": "COC1=CC2C3Cc4ccc(OC)c(O)c4C2(CCN3C)CC1=O", "note": "(stereo not given)", "secreted FVIII-Gluc luciferase Z-score": -0.0187},
      {"smiles": "CC1=CC(=O)c2c(O)cccc2C1=O", "secreted FVIII-Gluc luciferase Z-score": -2.68},
      {"smiles": "CCCN1C[C@H](CSC)C[C@@H]2c3cccc4[nH]cc(c34)C[C@H]21", "secreted FVIII-Gluc luciferase Z-score": 0.385},
      {"smiles": "COc1ccc2c(c1)[nH]c1c(C)nccc12", "secreted FVIII-Gluc luciferase Z-score": -2.87},
      {"smiles": "c1cncc(C2CCCCN2)c1", "note": "(stereo not given)", "secreted FVIII-Gluc luciferase Z-score": -0.711},
      {"smiles": "COc1ccc2c3c([nH]c2c1)C(C)=NCC3", "secreted FVIII-Gluc luciferase Z-score": -2.05}
    ]}
  ]
}
